Laboratory results published in the supplement of paper PMC8728848.
The sample as a whole holds a higher share of the strongest signals than the screen did.

Columns and labels:
Assay in all cases: glycan array binding signal (z-score within array); higher = stronger binding
Conditions in all cases: glycan notation: IUPAC condensed, linker removed
[1] = target: GlcNAc(a1-4)Gal(b1-4)GlcNAc(b1-3)Gal(b1-4)GlcNAc
Summary of the method: (§1)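 Glycan array binding is given as a within-array Z-score, which can be read as non-binding when negative. The arrays, 3228 of them, came from the Consortium for Functional Glycomics database and were retained only where the protein sequence was available. Z-scores were averaged across arrays of the same protein sequence at different concentrations or buffers and across linkers.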

[2] = target: GlcNAc(b1-2)[GlcNAc(b1-4)]Man(a1-3)[GlcNAc(b1-4)][GlcNAc(b1-2)[GlcNAc(b1-6)]Man(a1-6)]Man(b1-4)GlcNAc(b1-4)[Fuc(a1-6)]GlcNAc
Summary of the method: as §1

GlcNAc(b1-3)Fuc = target: GlcNAc(b1-3)Fuc
Summary of the method: as §1

GlcNAc(b1-3)Gal(b1-4)Glc = target: GlcNAc(b1-3)Gal(b1-4)Glc
Summary of the method: as §1

[3] = target: GlcNAc(b1-3)Gal(b1-4)GlcNAc(b1-3)Gal(b1-4)GlcNAc(b1-2)Man(a1-3)[GlcNAc(b1-3)Gal(b1-4)GlcNAc(b1-3)Gal(b1-4)GlcNAc(b1-2)Man(a1-6)]Man(b1-4)GlcNAc(b1-4)GlcNAc
Summary of the method: as §1

[4] = target: GlcNAc(b1-3)Gal(b1-4)GlcNAc(b1-3)Gal(b1-4)GlcNAc(b1-3)Gal(b1-4)GlcNAc(b1-3)Gal(b1-4)GlcNAc(b1-2)Man(a1-3)[GlcNAc(b1-3)Gal(b1-4)GlcNAc(b1-3)Gal(b1-4)GlcNAc(b1-3)Gal(b1-4)GlcNAc(b1-3)Gal(b1-4)GlcNAc(b1-2)Man(a1-6)]Man(b1-4)GlcNAc(b1-4)[Fuc(a1-6)]GlcNAc
Summary of the method: as §1

[5] = target: GlcNAc(b1-3)Gal(b1-4)GlcNAc(b1-3)Gal(b1-4)GlcNAc(b1-3)Gal(b1-4)GlcNAc(b1-3)Gal(b1-4)GlcNAc(b1-2)[GlcNAc(b1-3)Gal(b1-4)GlcNAc(b1-3)Gal(b1-4)GlcNAc(b1-3)Gal(b1-4)GlcNAc(b1-3)Gal(b1-4)GlcNAc(b1-6)]Man(a1-6)[GlcNAc(b1-3)Gal(b1-4)GlcNAc(b1-3)Gal(b1-4)GlcNAc(b1-3)Gal(b1-4)GlcNAc(b1-3)Gal(b1-4)GlcNAc(b1-2)Man(a1-3)]Man(b1-4)GlcNAc(b1-4)[Fuc(a1-6)]GlcNAc
Summary of the method: as §1

[6] = target: GlcNAc(b1-3)Gal(b1-4)GlcNAc(b1-3)[GlcNAc(b1-3)Gal(b1-4)GlcNAc(b1-3)]GalNAc
Summary of the method: as §1

Kdn(a2-3)Gal(b1-4)GlcNAc = target: Kdn(a2-3)Gal(b1-4)GlcNAc
Summary of the method: as §1

[7] = target: Man(a1-2)Man(a1-2)Man(a1-3)Man
Summary of the method: as §1

[8] = target: Neu5Ac(a2-3)Gal(b1-3)GlcNAc(b1-3)Gal(b1-4)GlcNAc
Summary of the method: as §1

[9] = target: Neu5Ac(a2-3)Gal(b1-3)GlcNAc(b1-3)GalNAc
Summary of the method: as §1

[10] = target: Neu5Ac(a2-6)Gal(b1-4)GlcNAc(b1-2)Man
Summary of the method: as §1

[11] = target: Neu5Ac(a2-6)Gal(b1-4)GlcNAc(b1-3)Gal(b1-4)GlcNAc
Summary of the method: as §1

[12] = target: Neu5Ac(a2-8)Neu5Ac(a2-3)[Gal(b1-3)GalNAc(b1-4)]Gal(b1-4)Glc
Summary of the method: as §1

[13] = target: Neu5Gc(b2-6)Gal(b1-4)GlcNAc
Summary of the method: as §1

Fuc(a1-2)Gal(b1-3)GlcNAc = target: Fuc(a1-2)Gal(b1-3)GlcNAc
Summary of the method: as §1

[14] = target: Fuc(a1-2)Gal(b1-3)GlcNAc(b1-3)Gal(b1-4)Glc
Summary of the method: as §1

[15] = target: Fuc(a1-2)Gal(b1-3)[Fuc(a1-4)]GlcNAc
Summary of the method: as §1

[16] = target: Fuc(a1-2)Gal(b1-4)GlcNAc(b1-2)Man(a1-3)[Fuc(a1-2)Gal(b1-4)GlcNAc(b1-2)Man(a1-6)]Man(b1-4)GlcNAc(b1-4)GlcNAc
Summary of the method: as §1

[17] = target: Fuc(a1-2)Gal(b1-4)[Fuc(a1-3)]GlcNAc
Summary of the method: as §1

[18] = target: Fuc(a1-2)[GalNAc(a1-3)]Gal(b1-3)GlcNAc
Summary of the method: as §1

[19] = target: Gal(a1-3)Gal(b1-3)[Fuc(a1-4)]GlcNAc(b1-2)Man(a1-3)[Gal(a1-3)Gal(b1-3)[Fuc(a1-4)]GlcNAc(b1-2)Man(a1-6)]Man(b1-4)GlcNAc(b1-4)GlcNAc
Summary of the method: as §1

[20] = target: Gal(a1-3)Gal(b1-4)[Fuc(a1-3)]GlcNAc
Summary of the method: as §1

[21] = target: Gal(a1-4)Gal(b1-4)GlcNAc(b1-2)Man(a1-3)[Gal(a1-4)Gal(b1-4)GlcNAc(b1-2)Man(a1-6)]Man(b1-4)GlcNAc(b1-4)GlcNAc
Summary of the method: as §1

Gal(b1-2)Gal = target: Gal(b1-2)Gal
Summary of the method: as §1

[22] = target: Gal(b1-3)GalNAc(b1-4)[Neu5Ac(a2-3)]Gal(b1-4)Glc
Summary of the method: as §1

[23] = target: Gal(b1-3)GlcNAc(b1-3)Gal(b1-4)Glc
Summary of the method: as §1

[24] = target: Gal(b1-3)GlcNAc(b1-3)Gal(b1-4)[Fuc(a1-3)]GlcNAc(b1-6)[Gal(b1-3)GlcNAc(b1-3)]Gal(b1-4)Glc
Summary of the method: as §1

[25] = target: Gal(b1-3)[Fuc(a1-4)]GlcNAc
Summary of the method: as §1

[26] = target: Gal(b1-3)[Fuc(a1-4)]GlcNAc(b1-2)Man(a1-3)[Gal(b1-3)[Fuc(a1-4)]GlcNAc(b1-2)Man(a1-6)]Man(b1-4)GlcNAc(b1-4)GlcNAc
Summary of the method: as §1

[27] = target: Gal(b1-3)[Fuc(a1-4)]GlcNAc(b1-2)Man(a1-3)[Gal(b1-3)[Fuc(a1-4)]GlcNAc(b1-2)Man(a1-6)]Man(b1-4)GlcNAc(b1-4)[Fuc(a1-6)]GlcNAc
Summary of the method: as §1

[28] = target: Gal(b1-4)GlcNAc(b1-2)Man(a1-3)[Gal(b1-4)GlcNAc(b1-2)Man(a1-6)]Man(b1-4)GlcNAc(b1-4)GlcNAc
Summary of the method: as §1

[29] = target: GalNAc(b1-4)GlcNAc(b1-2)Man(a1-3)[GalNAc(b1-4)GlcNAc(b1-2)Man(a1-6)]Man(b1-4)GlcNAc(b1-4)GlcNAc
Summary of the method: as §1

[30] = target: GlcNAc(b1-3)Gal(b1-4)GlcNAc(b1-3)Gal(b1-4)GlcNAc
Summary of the method: as §1

Kdn(a2-3)Gal(b1-4)Glc = target: Kdn(a2-3)Gal(b1-4)Glc
Summary of the method: as §1

[31] = target: Man(a1-2)Man(a1-2)Man(a1-6)[Man(a1-3)]Man
Summary of the method: as §1

[32] = target: Neu5Ac(a2-3)Gal(b1-3)GlcNAc6S
Summary of the method: as §1

[33] = target: Neu5Ac(a2-3)Gal(b1-3)[Fuc(a1-4)]GlcNAc(b1-3)Gal(b1-4)[Fuc(a1-3)]GlcNAc
Summary of the method: as §1

[34] = target: Neu5Ac(a2-3)Gal(b1-4)GlcNAc(b1-3)Gal(b1-4)GlcNAc
Summary of the method: as §1

[35] = target: Neu5Ac(a2-6)Gal(b1-4)GlcNAc(b1-3)Gal(b1-4)GlcNAc(b1-3)Gal(b1-4)GlcNAc
Summary of the method: as §1

Neu5Ac(a2-6)GalNAc = target: Neu5Ac(a2-6)GalNAc
Summary of the method: as §1

[36] = target: Neu5Ac9Ac(a2-3)Gal(b1-4)GlcNAc
Summary of the method: as §1

B1: Pa IMPa (Pseudomonas aeruginosa), Q9I5W4 (protein)
chain: MSLSTTAFPSLQGENMSRSPIPRHRALLAGFCLAGALSAQAATQEEILDAALVSGDSSQLTDSHLVALRLQQQVERIRQTRTQLLDGLYQNLSQAYDPGAASMWVLPANPDNTLPFLIGDKGRVLASLSLEAGGRGLAYGTNVLTQLSGTNAAHAPLLKRAVQWLVNGDPGAATAKDFKVSVVGVDKTAALNGLKSAGLQPADAACNALTDASCASTSKLLVLGNGASAASLSATVRARLQAGLPILFVHTNGWNQSSTGQQILAGLGLQEGPYGGNYWDKDRVPSSRTRTRSVELGGAYGQDPALVQQIVDGSWRTDYDWSKCTSYVGRTTCDDVPGLSDFSKRVDVLKGALDAYNQKAQNLFALPGTTSLRLWLLWADAVRQNIRYPMDKAADTARFQETFVADAIVGYVREAGAAQKELGSYAGQRQQSMPVSGSEETLTLTLPSAQGFTAIGRMAAPGKRLSIRIEDAGQASLAVGLNTQRIGSTRLWNTRQYDRPRFLKSPDIKLQANQSVALVSPYGGLLQLVYSGATPGQTVTVKVTGAASQPFLDIQPGEDSSQAIADFIQALDADKADWLEIRSGSVEVHAKVEKVRGSIDKDYGGDVQRFIRELNEVFIDDAYTLAGFAIPNQAKTPAIQQECAARGWDCDSETLHKLPGTQHINVDQYAQCGGGCSGNPYDQTWGLNPRGWGESHELGHNLQVNRLKVYGGRSGEISNQIFPLHKDWRVLREFGQNLDDTRVNYRNAYNLIVAGRAEADPLAGVYKRLWEDPGTYALNGERMAFYTQWVHYWADLKNDPLQGWDIWTLLYLHQRQVDKSDWDANKAALGYGTYAQRPGNSGDASSTDGNDNLLLGLSWLTQRDQRPTFALWGIRTSAAAQAQVAAYGFAEQPAFFYANNRTNEYSTVKLLDMSQGSPAWPFP
In the case of B1, the “glycan array binding signal (z-score)” value [1] is reported as -0.321, the “glycan array binding signal (z-score)” value [2] is reported as 1.41 and the “glycan array binding signal (z-score)” value (GlcNAc(b1-3)Fuc) is reported as 1.37. The “glycan array binding signal (z-score)” value (GlcNAc(b1-3)Gal(b1-4)Glc) was -0.08, the “glycan array binding signal (z-score)” value [3] was -0.305 and the “glycan array binding signal (z-score)” value [4] was 7.78. The “glycan array binding signal (z-score)” value [5] was 0.125, the “glycan array binding signal (z-score)” value [6] was 17.5 and the “glycan array binding signal (z-score)” value (Kdn(a2-3)Gal(b1-4)GlcNAc) was -0.467. The “glycan array binding signal (z-score)” value [7] was -0.474, the “glycan array binding signal (z-score)” value [8] was 0.474 and the “glycan array binding signal (z-score)” value [9] was 0.273. For the same binder, the “glycan array binding signal (z-score)” value [10] was -0.409, the “glycan array binding signal (z-score)” value [11] was -0.371 and the “glycan array binding signal (z-score)” value [12] was -0.007. The “glycan array binding signal (z-score)” value [13] was -0.305.

B2: SLP (Clostridium difficile), Q183M8 (protein)
chain: MATTGTQGYTVVKNDWKKAVKQLQDGLKDNSIGKITVSFNDGVVGEVAPKSANKKADRDAAAEKLYNLVNTQLDKLGDGDYVDFSVDYNLENKIITNQADAEAIVTKLNSLNEKTLIDIATKDTFGMVSKTQDSEGKNVAATKALKVKDVATFGLKSGGSEDTGYVVEMKAGAVEDKYGKVGDSTAGIAINLPSTGLEYAGKGTTIDFNKTLKVDVTGGSTPSAVAVSGFVTKDDTDLAKSGTINVRVINAKEESIDIDASSYTSAENLAKRYVFDPDEISEAYKAIVALQNDGIESNLVQLVNGKYQVIFYPEGKRLETKSLEHHHHHH
For B2, the “glycan array binding signal (z-score)” value (Fuc(a1-2)Gal(b1-3)GlcNAc) was -0.17, the “glycan array binding signal (z-score)” value [14] was 3.53 and the “glycan array binding signal (z-score)” value [15] was -0.18. For the same binder, the “glycan array binding signal (z-score)” value [16] was 3.46, the “glycan array binding signal (z-score)” value [17] was -0.174 and the “glycan array binding signal (z-score)” value [18] was -0.175. For the same binder, the “glycan array binding signal (z-score)” value [19] was 12.1, the “glycan array binding signal (z-score)” value [20] was -0.186 and the “glycan array binding signal (z-score)” value [21] was 0.537. For the same binder, the “glycan array binding signal (z-score)” value (Gal(b1-2)Gal) was -0.185, the “glycan array binding signal (z-score)” value [22] was -0.141 and the “glycan array binding signal (z-score)” value [23] was 3.65. For the same binder, the “glycan array binding signal (z-score)” value [24] was -0.152, the “glycan array binding signal (z-score)” value [25] was -0.182 and the “glycan array binding signal (z-score)” value [26] was 7.99. The “glycan array binding signal (z-score)” value [27] was 5.55, the “glycan array binding signal (z-score)” value [28] was -0.173 and the “glycan array binding signal (z-score)” value [29] was 6.19. For the same binder, the “glycan array binding signal (z-score)” value [30] was -0.209, the “glycan array binding signal (z-score)” value (Kdn(a2-3)Gal(b1-4)Glc) was -0.2 and the “glycan array binding signal (z-score)” value [31] was -0.17. For the same binder, the “glycan array binding signal (z-score)” value [32] was -0.167, the “glycan array binding signal (z-score)” value [33] was -0.057 and the “glycan array binding signal (z-score)” value [34] was -0.18. The “glycan array binding signal (z-score)” value [35] was -0.187, the “glycan array binding signal (z-score)” value (Neu5Ac(a2-6)GalNAc) was -0.177 and the “glycan array binding signal (z-score)” value [36] was -0.188.
